High-throughput results from PubChem BioAssay.
Anaer choline gr = growth inhibitors of anaerobic choline-fed gram-negatives, minimal medium, absorbance | Gram-negative bacterium anaerobic choline minimal medium; active compounds read low | calls only | hit rate 0.2% among 55,000 | AID 1963822, 2024; call rule not given here
Numbers without * were called inactive; ! = repeats disagree. Shown is part of a subset that was picked to be rich in hits.

For CCCC(=O)N1CCCC1C(=O)N1CCCCC1C (stereo not drawn) the results were Anaer choline gr active.
Screening O=S(=O)(c1ccc2c(c1)OCCO2)N1CCn2cccc2C1c1ccc(Br)cc1 (stereo not drawn) returned Anaer choline gr inactive.
Screening CCCCN(C)c1ccc(NC(=O)C2CC2)c(C(=O)O)c1 returned Anaer choline gr inactive.
Cc1nn2c3c(cnc2c1-c1ccc(Cl)cc1)C(=O)CC(c1ccc(F)cc1)C3 (stereo not drawn) was read as Anaer choline gr inactive.
For O=c1n(Cc2ccccc2)nc2c(S(=O)(=O)N3CCc4ccccc4C3)cccn12 the results were Anaer choline gr inactive.
For CCC(C)NS(=O)(=O)c1cc(-c2nc(C)cs2)n(CC(=O)N2CCCC2)c1 (stereo not drawn) the results were Anaer choline gr inactive.
`CC(C)n1cnc2c(-c3ccccc3)csc2c1=O` gave Anaer choline gr inactive.
`CCOc1ccccc1N1CCN(C(=O)CCc2nnc3ccc(-c4ccc(Cl)cc4)nn23)CC1` gave Anaer choline gr inactive.
Screening CC(=O)Nc1sc2c(c1-c1nc3ccccc3s1)CCN(C(C)C)C2 returned Anaer choline gr inactive.
For O=C(NCc1ccnc(N2CCSCC2)c1)Nc1ccc(F)cc1F the results were Anaer choline gr inactive.
`COc1ccc(N2C(=O)CCS2(=O)=O)cc1S(=O)(=O)Nc1cccc(Br)c1` gave Anaer choline gr inactive.
Screening c1nc2c(c(N3CCC(N4CCCCC4)CC3)n1)CCC2 returned Anaer choline gr active.
Screening O=c1[nH]cnc2c1ncn2C1O[C@H](CO)[C@@H](O)[C@H]1O (stereo partly drawn) returned Anaer choline gr inactive.
`CC(=O)NNC(=O)N1Cc2ccccc2Oc2ccc(Cl)cc21` gave Anaer choline gr inactive.
Screening CO[C@H]1/C=C/O[C@@]2(C)Oc3c(C)c(O)c4c(O)c(c(/C=N/N5CCN(C)CC5)c(O)c4c3C2=O)NC(=O)/C(C)=C\C=C\[C@H](C)[C@H](O)[C@@H](C)[C@@H](O)[C@@H](C)[C@H](OC(C)=O)[C@@H]1C returned Anaer choline gr active!.
CCCCN(C)C(=O)CN(C)S(=O)(=O)c1cc2c(cc1C)NC(=O)C(C)O2 (stereo not drawn) was read as Anaer choline gr inactive.
For CN1CCCC1CCOC(C)(c1ccccc1)c1ccc(Cl)cc1 (stereo not drawn) the results were Anaer choline gr active.
`C=CCn1c(=O)c2ccc(C(=O)NCc3ccc4c(c3)OCO4)cc2n(CC(=O)NC2CCCCC2)c1=O` gave Anaer choline gr inactive.
`COc1ccc(C(=O)Nc2sc3c(c2-c2nc4ccccc4s2)CCN(C(C)C)C3)cc1OC` gave Anaer choline gr active.
For CO[C@@]12[C@H](COC(N)=O)C3=C(C(=O)C(C)=C(N)C3=O)N1C[C@@H]1N[C@@H]12 the results were Anaer choline gr active!.
For CCN(CC)CCCCN1c2ccccc2Oc2ccc(Cl)cc21 the results were Anaer choline gr active.
COc1ccc2cc(NC(=O)Nc3nnc(C)s3)n(C)c2c1 was read as Anaer choline gr inactive.
`O=C(c1c2c(nc3ccccc13)C(=O)N(C1CCCCC1)C2)N1CCOCC1` gave Anaer choline gr inactive.
O=c1[nH]cnc2c1nnn2-c1ccc(F)cc1 was read as Anaer choline gr inactive.
Cc1nc(CN2C(=O)COc3ccc(S(=O)(=O)N4CCCC4)cc32)no1 was read as Anaer choline gr inactive.
`COc1cccc(C2Nc3ccccc3-n3c(-c4ccccc4)c4c(=O)n(C)c(=O)n(C)c4c32)c1O` (stereo not drawn) gave Anaer choline gr inactive.
CC1CC(C)CN(c2c(-c3ccccc3)c(=O)c2=O)C1 (stereo not drawn) was read as Anaer choline gr inactive.
CC1CCCN(c2ccc(NC(=O)C3CCC3)c(C(=O)O)c2)C1 (stereo not drawn) was read as Anaer choline gr inactive.
For CCc1cc(Sc2ccc(NC(=O)Nc3ccc(Br)cc3F)cc2)n2ncnc2n1 the results were Anaer choline gr inactive.
Screening CCC(=O)N1CCCC1C(=O)N1CCCN(C)CC1 (stereo not drawn) returned Anaer choline gr active.
Cc1[nH]c(C)c(S(=O)(=O)N2CCC(C(=O)Nc3ccc(F)c(Cl)c3)CC2)c1C(=O)N1CCCC1 was read as Anaer choline gr inactive.
CCOC(=O)C1CCC(CNC(=O)N2CCCCCC2c2ccc(C)s2)CC1 (stereo not drawn) was read as Anaer choline gr inactive.
For Cc1cc(N2CCCC2)nc(N2CCN(S(=O)(=O)c3ccc(Br)cc3)CC2)n1 the results were Anaer choline gr active.
Screening Cc1cc(C)cc(-n2ccnc(NC(=O)Nc3ccc(F)cc3)c2=O)c1 returned Anaer choline gr inactive.
COc1ccc2[nH]c3c(c2c1)CCNC3c1cccc(O)c1 (stereo not drawn) was read as Anaer choline gr inactive.
Screening O=C(Nc1nnc(C2CC(=O)N(c3ccccc3)C2)s1)c1sc2ccccc2c1Cl (stereo not drawn) returned Anaer choline gr inactive.
CN(C(=O)c1ccc(-c2cc(N3CCOCC3)ncn2)cc1)C1CCCCC1 was read as Anaer choline gr inactive.
Cc1cc(N2CCC(C)CC2)nc2ccc(NC(=O)CCC(=O)N3CCCCC3C)cc12 (stereo not drawn) was read as Anaer choline gr inactive.
`Cc1nc2scc(C)n2c(=O)c1NC(=O)C(C)C` gave Anaer choline gr inactive.
Screening O=C(Cn1nc(C(=O)Nc2ccccc2)ccc1=O)Nc1cccc(F)c1 returned Anaer choline gr inactive.
For CC(C)c1nnc(-c2ccc(S(=O)(=O)NC3CCCC3)o2)o1 the results were Anaer choline gr active.
`O=C(NCc1ccnc(N2CCSCC2)c1)Nc1cc(F)ccc1F` gave Anaer choline gr inactive.
Screening CCCCCCC/C=C\CCCCCCCCC(=O)O returned Anaer choline gr inactive.
For O=S(=O)(c1ccccc1)N1CCCC1c1ccc(Cl)cc1 (stereo not drawn) the results were Anaer choline gr inactive.
`Cc1nc2sccn2c(=O)c1NC(=O)Cc1ccc(Cl)cc1` gave Anaer choline gr inactive.
For NC(=O)c1noc2c1COc1ccccc1-2 the results were Anaer choline gr inactive.
Screening Cc1[nH]c(C)c(S(=O)(=O)N2CCC(C(=O)N3CCN(C4CCCCC4)CC3)CC2)c1C(=O)N1CCCCC1 returned Anaer choline gr inactive.
For COc1ccccc1NC(=O)Nc1ccc(Nc2cc(N3CCCC3)nc(C)n2)cc1 the results were Anaer choline gr inactive.
For CC1CCc2nc3ncn(Cc4cc(=O)n5cc(Cl)ccc5n4)c(=O)c3cc2C1 (stereo not drawn) the results were Anaer choline gr inactive.
Screening COc1cccc(CNC(=O)C2CCCN2S(=O)(=O)c2cc3c(cc2C)NC(=O)CO3)c1 (stereo not drawn) returned Anaer choline gr inactive.
For CCCCN(C)c1ccc(NC(=O)c2ccccc2Cl)c(C(=O)O)c1 the results were Anaer choline gr active.
Cc1cc(C2CCCN2C(=O)c2ccc(F)cc2)on1 (stereo not drawn) was read as Anaer choline gr inactive.
`O=C(Nc1ccc(N2CCN(C3CCCCC3)CC2)cc1C(=O)O)c1ccccc1Cl` gave Anaer choline gr inactive.
CCN1CCN(S(=O)(=O)c2cc(-c3nnc(C)o3)co2)CC1 was read as Anaer choline gr inactive.
Screening Cc1ccc(NC(=O)CCCC2=NS(=O)(=O)c3ccccc3N2)cc1F returned Anaer choline gr active.
Screening Cc1ccc(Cl)cc1NS(=O)(=O)c1cc(-c2nc(C(C)(C)C)cs2)cs1 returned Anaer choline gr inactive.
Screening O=C(c1ccc(F)cc1)N1CCc2cc(CNS(=O)(=O)c3ccc(F)c(Cl)c3)ccc21 returned Anaer choline gr inactive.
